Compound activity (PubChem)
In the library only some 10% were active in any assay of this set; here they are far more common.
Luciferase inh = inhibitors of firefly (Photinus pyralis) luciferase; purified P. pyralis luciferase, luminescence, biochemical; Potency, µM (doses to about 115 µM), usual class: inhibitors; AID 1347043; 76,000 tested, 2.5% active; P08659; further: nearly all actives have a fitted effect of over 65% in size
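Luminescence read by CCD imaging after purified firefly luciferase (10nM final) was added to substrate buffer holding 10uM D-luciferin and 10uM ATP, pH 7.5, pre-dosed with compound.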
3T3 cytotox = NIH 3T3 cell cytotoxicity; AID 1345082; NIH 3T3 viability, CellTiter-Glo ATP luminescence, 48-72 h; Potency, µM (top dose mostly 96.7 µM), without a hit: top-dose activity change, negative = cytotoxicity, actives largely listed as inhibitors; 94,000 tested, 4.3% active; further: nearly all actives have a fitted effect of over 55% in size
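Cytotoxicity is measured as loss of cellular ATP: NIH 3T3 cells (400/well) are exposed to compound for 48 or 72 hr at 37 °C, then CellTiter-Glo luminescence is imaged after 10 min at room temperature.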
HEK293 tox = cytotoxic compounds in HEK 293 cells | 94,000 tested, 6.6% active | HEK 293 viability, ATP luminescence (CellTiter-Glo), 48-72 h | AID 1345083 | Potency, µM (series often up to 115 µM), inactives show at the highest dose activity change, negative = cytotoxicity, usual class: inhibitors; further: nearly all actives have a fitted effect of over 60% in size
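Luminescence from cellular ATP, measured with CellTiter-Glo, indicates HEK 293 viability. Cells plated at 250 cells/well are treated with compound for 48 or 72 hr at 37 degree Celsius before reagent addition.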
GPT2 inhibitor = blocks human glutamate pyruvate transaminase 2 | Recombinant GPT2, coupled pyruvate oxidase/HRP Amplex Red fluorescence | Potency, µM (titrated, usually from 57.7 µM), without a hit: at the top dose activity change, negative = inhibition, actives largely listed as inhibitors | 100,000 tested, 0.25% active | AID 1671188; further: nearly all actives have a fitted effect of over 60% in size
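Recombinant GPT2 (10ng/uL) with 250uM a-KG and 2mM L-alanine, 30 min at room temperature, in HEPES pH 7.5 buffer. Pyruvate detected by pyruvate oxidase/HRP/Amplex Red fluorescence after 30 min in the dark; AOA (50uM) as positive control.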
NPR1 antag = human Npr1 receptor antagonism; 76,000 tested, 1.6% active; Potency, µM (top dose mostly 46.3 µM), for inactives: at the top dose activity change, negative = inhibition, actives largely listed as inhibitors; AID 1347048; P16066; HEK293 hNpr1 GloSensor cGMP, ANP-stimulated luminescence; calls by dose curve; further: nearly all actives have a fitted effect of over 60% in size
Target sequence (P16066 whole entry, looked up): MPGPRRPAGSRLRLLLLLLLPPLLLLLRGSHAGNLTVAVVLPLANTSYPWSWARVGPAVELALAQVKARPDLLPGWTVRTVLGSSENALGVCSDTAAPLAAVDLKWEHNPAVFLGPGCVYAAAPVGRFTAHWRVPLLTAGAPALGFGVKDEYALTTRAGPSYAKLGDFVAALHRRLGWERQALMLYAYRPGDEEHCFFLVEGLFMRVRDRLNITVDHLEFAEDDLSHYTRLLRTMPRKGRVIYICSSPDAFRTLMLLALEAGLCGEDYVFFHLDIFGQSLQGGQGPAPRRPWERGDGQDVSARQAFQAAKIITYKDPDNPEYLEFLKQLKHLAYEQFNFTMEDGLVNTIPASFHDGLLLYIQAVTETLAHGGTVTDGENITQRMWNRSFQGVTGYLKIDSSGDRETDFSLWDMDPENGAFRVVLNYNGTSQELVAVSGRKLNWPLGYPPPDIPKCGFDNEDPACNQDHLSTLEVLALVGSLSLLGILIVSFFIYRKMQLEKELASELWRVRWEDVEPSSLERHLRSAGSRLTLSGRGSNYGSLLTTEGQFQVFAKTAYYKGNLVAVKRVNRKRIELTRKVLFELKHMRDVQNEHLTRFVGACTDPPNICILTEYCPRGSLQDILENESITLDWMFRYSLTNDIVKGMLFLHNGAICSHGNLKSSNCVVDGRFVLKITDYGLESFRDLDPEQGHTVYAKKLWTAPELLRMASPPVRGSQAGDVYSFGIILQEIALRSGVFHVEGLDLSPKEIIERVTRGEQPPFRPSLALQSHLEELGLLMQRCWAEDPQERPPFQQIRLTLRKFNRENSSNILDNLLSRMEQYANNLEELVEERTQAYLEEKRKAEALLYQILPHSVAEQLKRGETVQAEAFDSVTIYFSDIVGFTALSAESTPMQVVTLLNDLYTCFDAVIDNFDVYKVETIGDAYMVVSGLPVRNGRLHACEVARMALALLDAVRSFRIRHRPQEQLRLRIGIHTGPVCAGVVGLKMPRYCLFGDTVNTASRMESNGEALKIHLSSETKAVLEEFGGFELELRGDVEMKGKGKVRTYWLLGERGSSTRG
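HEK293 cells stably expressing human Npr1 and cGMP GloSensor pGS-40F, loaded 2 h with 2% GloSensor reagent, given compound 30 min at room temperature. Luminescence read before and 20 min after 0.1 nM hNppA.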
Numbers without * were called inactive; [ ] = dose if it differs, or a comment. Unless noted, the call rests on the fitted dose curve; in most records, active means well fitted curve in the direction sought with a large enough effect; inconclusive means small, poorly fitted or top-dose-only effect, or another doubt; inactive means no such curve, though single readings can be large; an effect the other way counts as inactive or inconclusive. On the % scale 0 is the no-effect control and ±100 the full control effect; potency means the concentration at half of the fitted maximal effect.

COc1cc2c(cc1CCc1ccccc1)N(C(=O)COc1ccccc1)CC21CCN(C(C)=O)CC1 was read as Luciferase inh inactive, 3T3 cytotox inconclusive, HEK293 tox -25%, GPT2 inhibitor -28% and NPR1 antag -2%.
`O=C(COc1ccc(F)cc1)N1[C@H]2CC[C@@H]1c1cnc(-c3ccccc3)nc1C2` gave 3T3 cytotox -33%, HEK293 tox inconclusive and GPT2 inhibitor inactive.
For CC(C)CN1Cc2ccccc2-n2ccnc2C12CCN(C(=O)c1ccco1)CC2 the results were Luciferase inh inactive, 3T3 cytotox inconclusive, HEK293 tox 45µM*, GPT2 inhibitor -9% and NPR1 antag -15%.
Screening O=C1N(c2ccccn2)C[C@H]2CN(Cc3ccccc3)CCN12 returned Luciferase inh 20µM*, 3T3 cytotox -12%[138 µM], HEK293 tox -7%[172 µM], GPT2 inhibitor -1%[88.5 µM] and NPR1 antag -21%[70.6 µM].
`COc1ccc(-c2cc([C@H]3CN4CC[C@H]3C[C@@H]4COC(=O)NC3CCCCC3)nc(C)n2)cc1` gave Luciferase inh inactive, 3T3 cytotox -21%, HEK293 tox -20%, GPT2 inhibitor -7% and NPR1 antag 5%.
Screening O=C(Nc1ccccc1)Nc1ccc2n(c1=O)C[C@H]1C[C@@H]2CN(C(=O)c2cccs2)C1 returned Luciferase inh 5.6µM*, 3T3 cytotox inconclusive, HEK293 tox inconclusive, GPT2 inhibitor 3%[88.5 µM] and NPR1 antag -1%[70.6 µM].
`Cn1nc(C2CCCCC2)cc1[C@H]1CN2CC[C@H]1C[C@@H]2CN` gave Luciferase inh inactive, 3T3 cytotox inconclusive, HEK293 tox 100µM*, GPT2 inhibitor 1%[88.5 µM] and NPR1 antag 1%[70.6 µM].
`COc1cc2c(cc1OCc1ccccc1)N(C(=O)Cc1ccc3c(c1)OCO3)CC21CCN(C)CC1` gave Luciferase inh inactive, 3T3 cytotox inconclusive, HEK293 tox 79µM*, GPT2 inhibitor 1% and NPR1 antag 7%.
For Cc1nc(-c2cccs2)cc([C@H]2CN3CC[C@H]2C[C@@H]3CNS(=O)(=O)c2ccccc2)n1 the results were Luciferase inh inactive, 3T3 cytotox 20µM*, HEK293 tox 28µM*, GPT2 inhibitor -26% and NPR1 antag -8%.
`CC(C)(C)c1ccc(-c2cn(C[C@H]3CC4CCN3C[C@@H]4C(=O)NC3CCCCC3)nn2)cc1` (stereo partly drawn) gave Luciferase inh inactive, 3T3 cytotox inconclusive, HEK293 tox 32µM*, GPT2 inhibitor 4% and NPR1 antag -1%.
For CN(N=O)c1ccc(O)c(O)c1 the results were GPT2 inhibitor 3.2µM*.
COc1ccccc1N1CCN(C(=O)[C@H]2CN3CCC2C[C@@H]3Cn2cc(-c3ccccc3)nn2)CC1 (stereo partly drawn) was read as Luciferase inh inactive, 3T3 cytotox -29%, HEK293 tox 45µM*, GPT2 inhibitor -3% and NPR1 antag 3%.
`C#C[C@H]1CN2CC[C@H]1C[C@@H]2COC(=O)Nc1ccc(C(C)(C)C)cc1` gave Luciferase inh inactive, 3T3 cytotox 79µM*, HEK293 tox inconclusive, GPT2 inhibitor inactive and NPR1 antag -1%[70.6 µM].
C#CCN1C(=O)[C@@H]2[C@H](c3ccccc31)[C@@H](C(=O)OCC)[C@@H](c1ccccc1)N2C(=O)c1ccco1 was read as 3T3 cytotox inconclusive and HEK293 tox 32µM*.
Screening C/C=C(\C)C(=O)OC1C2C3(C)CCC(OC4CC(OC)C(OC5OC(C)C(O)C(OC)C5O)C(C)O4)CC3CCC23OC32CCC(C(C)=O)C2(C)C1OC(=O)/C(C)=C/C (stereo not drawn) returned GPT2 inhibitor -4%[17.1 µM].
COc1cccc(CC(=O)N2CCCCCC2CN2CCC(OC)CC2)c1 (stereo not drawn) was read as Luciferase inh inactive, 3T3 cytotox -15%, HEK293 tox -7%, GPT2 inhibitor 3% and NPR1 antag -9%.
Screening COc1cc2c(cc1OCc1ccccc1)N(C(=O)C1CCC(C)CC1)CC21CCN(C)CC1 (stereo not drawn) returned Luciferase inh inactive, 3T3 cytotox 20µM*, HEK293 tox 28µM*, GPT2 inhibitor 4% and NPR1 antag -3%.
O=C(c1ccc2c(c1)OCO2)N1[C@H]2CC[C@@H]1c1cnc(-c3ccc(F)cc3)nc1C2 was read as Luciferase inh inactive, 3T3 cytotox inconclusive, HEK293 tox 45µM*, GPT2 inhibitor -8% and NPR1 antag -11%.
For CCOC(=O)[C@H]1CN(S(=O)(=O)Cc2ccccc2)[C@]2(C)C(=O)N(CC3CC3)c3ccccc3[C@H]12 the results were 3T3 cytotox inconclusive, HEK293 tox inconclusive and GPT2 inhibitor -4%[27.3 µM].
`COc1cc2c(cc1OCc1ccncc1)NC(=O)C21CCN(Cc2ccccc2)CC1` gave Luciferase inh inactive, 3T3 cytotox 79µM*, HEK293 tox 100µM*, GPT2 inhibitor 3%[88.5 µM] and NPR1 antag -27%[70.6 µM].
For CN1Cc2ccccc2-n2ccnc2C12CCN(C(=O)c1ccccn1)CC2 the results were Luciferase inh inactive, 3T3 cytotox -5%, HEK293 tox 0%, GPT2 inhibitor -2% and NPR1 antag 2%.
Cc1nc(-c2cccs2)cc([C@H]2CN3CC[C@H]2C[C@@H]3COC(=O)Nc2cccc(C(F)(F)F)c2)n1 was read as Luciferase inh inactive, 3T3 cytotox inconclusive, HEK293 tox 11µM*, GPT2 inhibitor 3% and NPR1 antag inconclusive.
COc1ccc2c(c1)C1(CCN(C(=O)c3ccccc3Br)C1)C(=O)N2 (stereo not drawn) was read as Luciferase inh inactive, 3T3 cytotox -8%, HEK293 tox inconclusive, GPT2 inhibitor 4% and NPR1 antag 0%.
`CCC(CC)c1cc([C@H]2CN3CC[C@H]2C[C@@H]3CNC(=O)c2ccccc2)nc(-c2ccncc2)n1` gave Luciferase inh inactive, 3T3 cytotox -43%, HEK293 tox inconclusive, GPT2 inhibitor inconclusive and NPR1 antag -12%.
For CC1=C[C@H]2O[C@@H]3[C@H](O)[C@@H](O)[C@](C)([C@@]2(CO)C[C@@H]1O)[C@]31CO1 the results were GPT2 inhibitor inactive.
COc1cc2c(cc1OCc1ccccc1)NC(=O)C21CCN(C(=O)c2ccccc2)CC1 was read as Luciferase inh inactive, 3T3 cytotox inconclusive, HEK293 tox inconclusive, GPT2 inhibitor 3% and NPR1 antag 3%.
For Cc1nc(-c2ccccc2Br)cc([C@H]2CN3CC[C@H]2C[C@@H]3CNC(=O)NC2CCCCC2)n1 the results were Luciferase inh inactive, 3T3 cytotox inconclusive, HEK293 tox inconclusive, GPT2 inhibitor inactive and NPR1 antag 1%.
Screening O=C(Cc1ccc(Cl)nc1)N1CCN(CCCn2nc3n(c2=O)CCCC3)CC1 returned 3T3 cytotox -15% and HEK293 tox 3%.
